LGR2 inh: Drosophila LGR2 receptor signaling inhibition | AID 720647 | 0.35% of 380,000 active | HEK293 LGR2, CRE-luciferase, bursicon-stimulated, 4 h | inhibition, % at 9.99 µM;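 active means drop in luminescence signal, shown as inhibition above about 50% in the replicate tests, limit read from the data, passing the limit was not always enough; inconclusive means probably only some replicates passing the limit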;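 further: agonist challenge used bursicon conditioned medium at about half maximal strength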
EWS-Fli block: blocks EWS/Fli oncoprotein-driven transcription | A673 NR0B1-luciferase reporter, viability-normalised | inhibition, % at 12.6 µM | 0.67% of 350,000 active | AID 651661;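 active means mean inhibition of at least 50% after viability correction, with every replicate also passing that limit; inconclusive means mean reaches 50% but only one of two replicates passes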;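 further: firefly luciferase signal divided by Alamar Blue viability fluorescence both relative to DMSO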
CF NFkB block: cystic fibrosis NF-kB activation inhibition; KKLEB NF-kB-GFP reporter, PAF-induced, GFP fluorescence overnight; inhibition, % at 5 µM; 0.86% of 360,000 active; AID 588850;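 active means at least 50% inhibition at 5 µM, scaled per plate between neutral and stimulator controls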;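 further: PAF is a Pseudomonas aeruginosa culture filtrate used as stimulus; plate controls were PAF-stimulated DMSO wells for no effect and unstimulated DMSO wells for full effect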
KKLEB cytotox: counter-screen for CF NF-kB inhibitors: cytotoxicity; KKLEB CF airway cells viability, ATPlite luminescence, overnight; active compounds read low; cells stimulated with P. aeruginosa culture filtrate; activity change (cytotoxicity), % at 5 µM; 0.36% of 360,000 active; AID 602141;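 active means corrected activity change at or below -50% at 5 µM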
PAX8 inh HTS: PAX8 transcriptional activity inhibition. 1.2% of 360,000 active. AID 652154. inhibition, % at 12.6 µM. RMG-I TPO-luciferase reporter, SteadyGlo, 24 h;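 active means mean replicate inhibition at least 60% with every replicate also reaching 60%; inconclusive means only one of the two criteria is met; inactive means mean below 60% and not all replicates reaching 60%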;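 further: luciferase light reporting Pax8 driven TPO promoter activity; plate controls were median of neutral control wells for no effect and mitoxantrone controls for full effect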
Shn3 3UTR inh: Schnurri-3 reporter inhibition in Clone20 osteoblasts. Clone20 osteoblast Shn3 3'UTR firefly luciferase, 24 h. inhibition, % at 12.5 µM. 0.52% of 360,000 active. AID 588674;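 active means mean inhibition of at least 75% with every replicate also reaching 75%; inconclusive means mean inhibition at least 75% but some replicate below; inactive means mean inhibition below 75%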;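 further: 0% = median of neutral control wells and 100% = pilot-screen positive control compound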
The depositor's hits bear a star; ? = inconclusive; . = no result given. In the library only some 2% were active in any assay of this set; here they are far more common.

SMILES | LGR2 inh | EWS-Fli block | CF NFkB block | KKLEB cytotox | PAX8 inh HTS | Shn3 3UTR inh
CC[n+]1c(C)sc2c(C)cc(C)cc21 | 11.7 | . | -13.1 | 2.6 | . | 5.5
CC(C)NC(=O)N[C@@H]1CC[C@@H](CC(=O)N2CCCCC2)O[C@@H]1CO | -18.4 | -0.1 | . | . | -3.7 | .
O=C(CN1C(=O)c2ccccc2S1(=O)=O)c1ccc2c(c1)OCCCO2 | 92.7* | 88.7* | -13.9 | 0.2 | 103.7* | 93.6*
O=C(c1ccc(F)cc1)N1CC(=O)N2[C@H](CO)[C@@H](c3ccc(/C=C/c4ccccc4)cc3)[C@@H]2C1 | 5.3 | -4.9 | . | . | 68.7* | .
Cc1ccc(-c2ccccc2[C@@H]2[C@H](C#N)N(c3ncc(-c4ccccc4)s3)[C@H]2CO)cc1 | 7.4 | -1.4 | . | . | . | .
CCCCCc1ccc(OCCC[n+]2ccccc2)c(CCCCC)c1 | 14.5 | 38.4 | 84.7* | -91.1* | 95.9* | ?
O=C(Cc1ccccc1)N1CC[C@@H]2[C@H]1c1cc(-c3ccccc3)ccc1N[C@@H]2CO | -17.0 | 12.4 | . | . | 62.4* | .
O=C(COc1ccccc1-c1ccccc1)N/N=C/c1ccc2ccccc2c1 | -5.2 | 39.7 | 62.4* | -38.8 | 93.5* | 13.5
Cc1ccc(Cc2cnc(NC(=O)c3ccco3)s2)cc1 | . | . | -6.1 | -8.3 | . | -45.4
O=C(COC(=O)c1ccccc1C(=O)c1ccc(Cl)c([N+](=O)[O-])c1)NC1CC1 | 105.3* | 63.2* | 105.1* | -66.5* | 33.2 | 70.2
C[C@H]1CCCCO[C@H](CN(C)C(=O)Nc2ccc(F)cc2)[C@@H](C)CN([C@@H](C)CO)C(=O)c2cc(NC(=O)CCCN(C)C)ccc2O1 | 5.1 | -3.3 | . | . | -16.4 | .
CC(=O)N[C@H]1C=C[C@@H](CC(=O)NCc2ccc(Cl)cc2)O[C@@H]1CO | 4.6 | -3.9 | . | . | -16.8 | .
CCC(=O)N1C[C@@H](C)[C@H](OC)CN(C)C(=O)c2cc(NC(=O)Nc3ccc(Cl)cc3)ccc2OC[C@@H]1C | -3.8 | 9.0 | . | . | . | .
COCCn1c(C)cc(C(=O)CSc2nnc(C)s2)c1C | . | . | 4.4 | -8.3 | 75.4* | 70.4
COc1ccc(C(c2c(C)[nH][nH]c2=O)c2c(C)[nH][nH]c2=O)cc1Br | 9.9 | 7.2 | 1.4 | 2.7 | 10.9 | 6.6
COc1ccc2c(C#CCCO)c(-c3ccc(S(C)(=O)=O)cc3)sc2c1 | 0.2 | 1.6 | 7.0 | -19.4 | 37.3 | -8.8
CN(C)c1ccc(C(=O)c2ccc(N(C)C)c3ccccc23)cc1 | . | . | 54.9* | -2.1 | . | 2.8
Oc1c(C(c2ccccn2)N2CCCCC2)cc(Cl)c2cccnc12 (centres undefined) | 0.1 | 36.6 | -8.6 | -9.2 | 76.7* | 20.5
Cc1ccccc1S(=O)(=O)N1CC[C@@H]2[C@H](CO)Nc3ccc(-c4ccccc4)cc3[C@@H]21 | 22.3 | -10.6 | . | . | 10.8 | .
CC(C)CC#Cc1ccc2c(c1)O[C@H](CN(C)C(=O)c1ccccn1)[C@H](C)CN([C@H](C)CO)S2(=O)=O | -4.0 | 10.8 | . | . | . | .
CCOc1cc2c(cc1O)CCC1C2CCC2(C)C(O)CCC12 (centres undefined) | -2.6 | 54.5* | 39.4 | -15.5 | 15.2 | 22.5
O=C(NCCCN1CCOCC1)c1ccc(Br)cc1 | . | . | 8.3 | -2.6 | . | -26.3
O=C(CCl)N1CCN(S(=O)(=O)c2ccc3ccccc3c2)CC1 | 20.4 | 59.9* | -20.0 | -18.6 | 2.7 | 3.8
Cn1cccc1/C=C1\CCc2ccccc2C1=O | 59.5* | 55.3* | -35.5 | -13.5 | 31.3 | 7.1
CCCNC(=O)C[C@H]1CC[C@@H]2[C@H](COc3ccc(NC(=O)C4CCOCC4)cc3C(=O)N2C)O1 | 1.7 | 0.8 | . | . | -1.5 | .
SMILES | LGR2 inh | EWS-Fli block | CF NFkB block | KKLEB cytotox | PAX8 inh HTS | Shn3 3UTR inh
COc1ccc(C(C[N+](=O)[O-])C2(c3ccc(OC)c(OC)c3)C(=O)c3ccccc3C2=O)cc1 (centres undefined) | . | . | 45.1 | -13.5 | . | 95.3*
COC(=O)CCS(=O)(=O)c1nc(-c2ccccc2)cc(C(F)(F)F)n1 | . | . | 87.0* | -60.0* | . | 76.1
COc1cccc(C#Cc2ccc([C@@H]3[C@H](C#N)N(C(=O)c4ccccn4)[C@H]3CO)cc2)c1 | 15.5 | -25.7 | . | . | 98.0* | .
COc1ccc(-c2ccc(NC(=O)c3ccco3)cc2)nn1 | 66.4* | 63.7* | 23.1 | -35.4 | ? | 23.6
Cc1ccc(OCCN2C(=O)C(=O)c3cc(C)ccc32)cc1 | -15.0 | 22.8 | 37.1 | -6.3 | 5.0 | 7.5
COc1ccc(-c2cn(CC[C@H]3CC[C@@H](NC(=O)Cc4ccccn4)[C@H](CO)O3)nn2)cc1 | 7.4 | -6.7 | . | . | 76.6* | .
C[C@@H]1CN([C@@H](C)CO)C(=O)c2cc(NC(=O)Nc3ccc(C(F)(F)F)cc3)ccc2O[C@@H]1CN(C)S(=O)(=O)c1ccc(F)cc1 | 2.7 | 0.6 | . | . | 28.6 | .
C/C(=N\Nc1ccc(Cl)cc1)c1ccccn1 | . | . | -0.7 | 0.3 | . | -70.9
Cc1ccc(/C=C2/NC(=O)N(c3ccccc3)C2=O)o1 | . | . | 3.1 | 9.8 | . | 34.0
COc1ccc(C(CCN(Cc2ccc(OC)c(OC)c2)C(C)=O)c2ccccc2)cc1 (centres undefined) | 9.7 | 0.3 | 6.2 | -9.7 | -13.5 | -10.1
COc1ccc(CN(C)C[C@@H]2OCCCC[C@H](C)Oc3ccc(NC(=O)Nc4ccc(C(F)(F)F)cc4)cc3C(=O)N([C@H](C)CO)C[C@H]2C)cc1 | . | 70.9* | . | . | 103.6* | .
CCCC(=O)NC(c1ccccc1Cl)c1ccc2cccnc2c1O (centres undefined) | 24.4 | 23.4 | 12.7 | -7.8 | 86.1* | ?
COc1cc2ncnc(NCc3ccco3)c2cc1OC | -7.8 | -3.9 | -9.5 | 1.7 | -18.6 | 5.9
O=C(N/N=C/c1cc2c3c(c1O)CCCN3CCC2)c1ccccc1O | 6.8 | 11.2 | 9.2 | -9.4 | 62.3* | 82.4
Cc1cc(C(=O)Nc2ccc3c(c2)OCCO3)ccc1[N+](=O)[O-] | 59.3* | 39.0 | -6.1 | 4.0 | -26.1 | 21.2
CCCC(=O)NC(c1ccco1)c1cc([N+](=O)[O-])c2cccnc2c1O (centres undefined) | -3.3 | 19.6 | 57.2* | -10.9 | 13.6 | 1.4
Cc1ccc(S(=O)(=O)N2CCCCC2)cc1NC(=O)c1ccc2c(=O)n3c(nc2c1)CCCCC3 | 66.9* | 1.7 | . | . | -8.7 | .
COc1ccc(NC(=O)CC2C(=O)N(c3ccccc3)C(=O)N2CCc2cccs2)cc1 (centres undefined) | 1.5 | -0.4 | -10.4 | 1.8 | 68.1* | -13.5
Cc1cccc(NC(=O)C2CCN(S(=O)(=O)c3cccc4nsnc34)CC2)n1 | . | . | -7.2 | -1.4 | 3.3 | -2.4
